This note sets out measurements from PubChem BioAssay (NCATS).

Test [1] concerns the target Cytochrome P450 1A2 (Homo sapiens) (UniProt P05177). Description: p450-cyp1a2 (AID 410; calls by dose curve; also: potency is read from the fitted curve at half-maximal effect). The method, boiled down:
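20nM CYP1A2 with 100uM Luciferin-ME (at Km) in 100mM KPO4; compound preincubated 10 min, NADPH regeneration added, 60 min at room temperature. Luciferin quantified by luminescence after detection reagent; normalized to 57 uM furafylline.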

Test [2] is described as follows: NFAT Signaling Pathway (AID 444; active = well fitted curve in either direction with a large enough effect, not every such curve was filed as active;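 also: carbachol stimulus at about its EC50 of 1 µM final; % is scaled to controls: 0 for no effect and ±100 for the full control effect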). To be noted: Jurkat NFAT-bla M1, carbachol, beta-lactamase ratio, 5 h; at 7.69 µM (top of the series) unless noted. The method, boiled down: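 Read-out: CCF4 FRET ratio (460 nm/530 nm) after 1 h RT dye loading, used for %activity and AC50 from titration series. Cells: Jurkat NFAT-β-lactamase/M1 line, treated with compound plus 1 uM carbachol for 5 h, 37 °C.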

Test [3] has as its target Glucocorticoid receptor (Homo sapiens) (UniProt P04150). Description: GR-GFP Redistribution (AID 450;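 active = compounds whose dose series gives a full or clear partial fitted curve of increased nuclear translocation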; also: potency is read from the fitted curve at half-maximal effect). To be noted: U2OS GR-GFP nuclear translocation, laser cytometry, 2 h.
Test [4] has the same target. Put plainly: GR-EFC Redistribution (AID 451; calls by dose curve; also: potency is read from the fitted curve at half-maximal effect). Conditions: CHO-K1 GR-EFC translocation, beta-gal luminescence, 2 h. The method, boiled down:
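Translocation of GR-ED fusion to nuclear EA restores b-gal, read by luminescence after 1 h room-temperature detection. Engineered CHO-K1 biosensor cells, 1,000/well, exposed 2 h at 37 C to titrations up to 46 uM final.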

The target of test [5] is Mitogen-activated protein kinase 10 (Mus musculus) (UniProt Q61831). Put plainly: JNK3 AlphaScreen Assay (AID 530; active = well fitted curve in either direction with a large enough effect, not every such curve was filed as active;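 also: kinase came from lysate of stimulated human HepG2 cells; signal reports phosphorylation of biotinylated GST-cJun 1-79 at Ser73 with 10 µM ATP; % is scaled to controls: 0 for no effect and ±100 for the full control effect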). The method, boiled down: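 Compound titrations were preincubated 15 minutes at room temperature with substrate, antibody and pre-activated JNK3-containing HepG2 lysate. Reactions were started with 10 uM ATP and stopped with EDTA-containing bead buffer for AlphaScreen detection.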

The target of test [6] is Cytochrome P450 3A4 (Homo sapiens) (UniProt P08684). Put plainly: qHTS Assay for Activators of Cytochrome P450 3A4 (AID 885). Also: nearly all actives have a fitted effect of over 65% in size. In a few lines:
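Steps: enzyme/substrate mix dispensed; compound added, 10 min RT; NADPH regeneration solution added, 60 min RT; luciferin detection buffer stops reaction; 20 min later luminescence measured.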
(In general: In qHTS, concentration-response curves come from the screen itself.)

Test [7] can be described thus: qHTS Assay for Identification of Small Molecule Agonists for Hypoxia Response Element Signaling Pathway (AID 914; active = well fitted activation curve with a large enough effect in the signal ratio, with a control signal flat, not every such curve was filed as active; the % refers to the signal ratio; also: potency is read from the fitted curve at half-maximal effect). Conditions: ME-180 HRE-bla reporter, beta-lactamase ratio, CoCl2, 17 h; activation: active compounds read high. In a few lines:
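HRE-bla ME-180 cells with beta-lactamase reporter under hypoxia response element, compounds with EC50 CoCl2 for 17 hours at 37 C. CCF4 substrate, 460nm/530nm emission ratio gave %Activity; AC50 from titration series.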

In test [8] the target is Dual specificity protein kinase CLK4 (Homo sapiens) (UniProt Q9HAZ1). Put plainly: qHTS Assay for Inhibitors of CDC-like Kinase 4 (ADP-Glo Assay) (AID 1771). Also: nearly all actives have a fitted effect of over 70% in size. Also: potency is read from the fitted curve at half-maximal effect. The method, boiled down: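 25 nM Clk4 with 100 uM RS repeat peptide and 1 uM ATP (final) in buffer with 2 mM MgCl2, 0.5 mM EGTA, 2.5 mM DTT, 0.01% Triton X-100; 1 h at room temperature; ADP-Glo luminescence for ADP formed.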
Sequence of Dual specificity protein kinase CLK4 (Homo sapiens) (Q9HAZ1 whole entry, looked up): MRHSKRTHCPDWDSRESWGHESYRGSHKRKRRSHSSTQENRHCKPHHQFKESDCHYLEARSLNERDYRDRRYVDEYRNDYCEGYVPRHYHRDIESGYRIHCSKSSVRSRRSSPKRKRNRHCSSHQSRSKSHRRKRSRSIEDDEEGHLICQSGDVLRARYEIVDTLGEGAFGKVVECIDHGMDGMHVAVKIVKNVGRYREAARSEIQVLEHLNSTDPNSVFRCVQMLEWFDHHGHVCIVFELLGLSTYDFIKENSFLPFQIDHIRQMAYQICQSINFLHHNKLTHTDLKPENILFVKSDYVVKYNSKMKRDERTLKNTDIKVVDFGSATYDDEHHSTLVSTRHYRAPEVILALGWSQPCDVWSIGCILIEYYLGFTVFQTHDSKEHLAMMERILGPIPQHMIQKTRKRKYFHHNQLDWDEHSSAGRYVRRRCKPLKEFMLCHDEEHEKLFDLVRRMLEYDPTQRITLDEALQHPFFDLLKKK

The target is the same in test [9]. Description: qHTS Assay for Inhibitors of CDC-like Kinase 4 (ADP-FP Assay) (AID 1795).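 Also: recombinant human CLK4 phosphorylating RS repeat peptide at 1 µM ATP; % is scaled to controls: 0 for no effect and ±100 for the full control effect; nearly all actives have a fitted effect of over 60% in size.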 The method, boiled down: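 Clk4 6.25 nM; RS peptide 100 uM; ATP 1 uM; 25 mM Tris pH 7.5, 10 mM MgCl2; 1 h reaction. ADP detected via antibody/orange tracer FP displacement; TG003 positive control.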
In test [10] the target is Ubiquitin carboxyl-terminal hydrolase 1 (Homo sapiens) (UniProt O94782). Put plainly: Inhibitors of USP1/UAF1: Pilot qHTS (AID 504865).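 Also: rhodamine fluorescence freed from ubiquitin-rhodamine substrate followed over time; top concentration of the series differs between compounds; % is scaled to controls: 0 for no effect and ±100 for the full control effect; nearly all actives have a fitted effect of over 35% in size.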 The method, boiled down: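 In 50mM HEPES pH 7.8 containing 0.5mM EDTA, 1mM TCEP, 0.1 mg/ml BSA and 0.01% Tween-20, 1nM USP1/UAF1 is exposed to compound for 15 min, then Ub-Rho (150nM final) is added and fluorescence is read over time.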
Sequence of Ubiquitin carboxyl-terminal hydrolase 1 (Homo sapiens) (O94782 whole entry, looked up): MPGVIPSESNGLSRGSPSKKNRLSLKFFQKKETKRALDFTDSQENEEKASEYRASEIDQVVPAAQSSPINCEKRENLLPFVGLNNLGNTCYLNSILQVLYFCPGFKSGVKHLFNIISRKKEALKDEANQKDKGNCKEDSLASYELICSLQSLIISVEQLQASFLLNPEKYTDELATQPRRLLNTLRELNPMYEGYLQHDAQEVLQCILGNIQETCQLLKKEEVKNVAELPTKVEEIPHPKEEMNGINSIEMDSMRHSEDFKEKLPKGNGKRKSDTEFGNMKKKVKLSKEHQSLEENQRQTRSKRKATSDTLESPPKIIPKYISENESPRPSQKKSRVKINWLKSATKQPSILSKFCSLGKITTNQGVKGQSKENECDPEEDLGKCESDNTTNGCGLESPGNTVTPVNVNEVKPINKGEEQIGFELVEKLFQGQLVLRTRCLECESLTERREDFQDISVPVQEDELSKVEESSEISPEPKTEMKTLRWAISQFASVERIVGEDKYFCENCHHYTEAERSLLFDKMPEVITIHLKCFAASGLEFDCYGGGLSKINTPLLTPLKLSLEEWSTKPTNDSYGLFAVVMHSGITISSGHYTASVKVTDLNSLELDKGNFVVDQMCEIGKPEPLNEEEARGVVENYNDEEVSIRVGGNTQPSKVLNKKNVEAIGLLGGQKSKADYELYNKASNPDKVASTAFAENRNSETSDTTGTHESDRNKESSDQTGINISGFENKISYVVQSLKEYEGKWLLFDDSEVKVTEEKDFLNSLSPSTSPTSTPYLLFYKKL

The nature of test [11]: Primary qHTS for small molecule stabilizers of the endoplasmic reticulum resident proteome: Secreted ER Calcium Modulated Protein (SERCaMP) assay (AID 1508630). Also: % is scaled to controls: 0 for no effect and ±100 for the full control effect. The method, boiled down: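 GLuc-SERCaMP-expressing SH-SY5Y cells, pretreated 16 h with compound, are challenged with thapsigargin to empty ER calcium stores; after 4 h, coelenterazine is added directly to the medium and luminescence is imaged.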

The nature of test [12]: AP1 Signaling Pathway (AID 357; active = well fitted curve in either direction with a large enough effect, not every such curve was filed as active;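 also: ME-180 reporter cells stimulated with EGF at its EC50 level; % is scaled to controls: 0 for no effect and ±100 for the full control effect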). Conditions: ME-180 AP-1-bla reporter, EGF-induced, beta-lactamase ratio, 5 h; at 7.69 µM (top of the series) unless noted. In a few lines:
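In this screen, ME-180 cells in Opti-MEM with 0.5% dialyzed FBS received EC50 EGF and compound titrations for 5 h. AP-1 reporter beta-lactamase was detected via CCF4 ratio, giving AC50 for positive and negative modulators.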

Test [13] can be described thus: Stat Signaling Pathway (AID 446; active = well fitted curve in either direction with a large enough effect, not every such curve was filed as active). To be noted: ME-180 SIE beta-lactamase reporter, IL-6 stimulated, 5 h; at 7.69 µM (top of the series) unless noted. In a few lines: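 Screening format detects activators and inhibitors alike: ME-180 SIE-bla cells stimulated at 40 pM IL-6 for 5 hrs with compound, then dual-emission beta-lactamase read at 405 nm excitation.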
For test [14], the target named is Lysosomal acid glucosylceramidase (Homo sapiens) (UniProt P04062). Description: Glucocerebrosidase-p2 (AID 348; in the data active = potency below about 10 µM; also: potency is read from the fitted curve at half-maximal effect). To be noted: purified GBA, blue fluorogenic substrate, 40 min. The method, boiled down: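 Compounds titrated from 0.6 nM upwards against 0.2 nM enzyme in pH 5.9 citric acid/KH2PO4, taurocholate, tween-20; blue fluorogenic substrate 80 uM, 40 min room temperature, stopped and read Ex 365/Em 440 for AC50.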
Sequence of Lysosomal acid glucosylceramidase (Homo sapiens) (P04062 whole entry, looked up): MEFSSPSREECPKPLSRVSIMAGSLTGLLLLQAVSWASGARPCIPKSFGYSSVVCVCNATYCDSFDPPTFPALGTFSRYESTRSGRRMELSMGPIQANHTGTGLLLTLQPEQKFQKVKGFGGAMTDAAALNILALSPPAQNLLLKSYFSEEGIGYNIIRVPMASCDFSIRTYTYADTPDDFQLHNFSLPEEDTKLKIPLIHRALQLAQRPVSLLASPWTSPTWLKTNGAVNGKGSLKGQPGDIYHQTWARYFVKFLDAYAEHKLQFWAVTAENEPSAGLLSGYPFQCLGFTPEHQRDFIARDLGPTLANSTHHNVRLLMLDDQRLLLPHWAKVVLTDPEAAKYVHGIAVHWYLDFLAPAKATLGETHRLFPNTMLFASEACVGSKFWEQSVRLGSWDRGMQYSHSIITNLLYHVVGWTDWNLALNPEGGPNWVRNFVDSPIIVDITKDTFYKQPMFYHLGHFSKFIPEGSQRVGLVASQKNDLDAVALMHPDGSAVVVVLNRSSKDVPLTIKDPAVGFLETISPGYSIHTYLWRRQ

Test [15] addresses Cytochrome P450 2D6 (Homo sapiens) (UniProt P10635). Put plainly: qHTS Assay for Inhibitors and Substrates of Cytochrome P450 2D6 (AID 891). Also: potency is read from the fitted curve at half-maximal effect; nearly all actives have a fitted effect of over 60% in size. The method, boiled down:
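Human CYP2D6 (5 nM) with 30 uM Luciferin-ME EGE (at Km) in 100 mM KPO4, compound preincubated 10 min, then NADPH regeneration system for 60 min at room temperature. Luciferin read by luminescence; normalized to 1.43 uM quinidine.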

Test [16] concerns the target 3',5'-cyclic-AMP phosphodiesterase 4B (Homo sapiens) (UniProt Q07343). Description: qHTS Assay for Inhibitors of PDE-IV (AID 607; active = well fitted activation curve with a large enough effect in the main read-out, with a control signal flat, not every such curve was filed as active; also: % of control where 0% means no effect). The method, boiled down:
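The readout is membrane depolarisation from a cAMP-sensing CNG channel, detected with a potential dye at ex 535/em 590. Cells were HEK293-derived (endogenous PDE-IV) at 1000 cells/well, titrated up to 22.9 uM final.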

Unmarked numbers belong to inactive results. Results filed as inconclusive are left out. Active and inactive are the calls of the source. Unless noted, calls follow the shape of the dose curve; as a rule, active = well fitted curve in the direction sought with a large enough effect; inconclusive = small, poorly fitted or top-dose-only effect, or another doubt; inactive = no such curve, though single readings can be large; an effect the other way counts as inactive or inconclusive.

Sequence of Glucocorticoid receptor (Homo sapiens) (P04150 whole entry, looked up): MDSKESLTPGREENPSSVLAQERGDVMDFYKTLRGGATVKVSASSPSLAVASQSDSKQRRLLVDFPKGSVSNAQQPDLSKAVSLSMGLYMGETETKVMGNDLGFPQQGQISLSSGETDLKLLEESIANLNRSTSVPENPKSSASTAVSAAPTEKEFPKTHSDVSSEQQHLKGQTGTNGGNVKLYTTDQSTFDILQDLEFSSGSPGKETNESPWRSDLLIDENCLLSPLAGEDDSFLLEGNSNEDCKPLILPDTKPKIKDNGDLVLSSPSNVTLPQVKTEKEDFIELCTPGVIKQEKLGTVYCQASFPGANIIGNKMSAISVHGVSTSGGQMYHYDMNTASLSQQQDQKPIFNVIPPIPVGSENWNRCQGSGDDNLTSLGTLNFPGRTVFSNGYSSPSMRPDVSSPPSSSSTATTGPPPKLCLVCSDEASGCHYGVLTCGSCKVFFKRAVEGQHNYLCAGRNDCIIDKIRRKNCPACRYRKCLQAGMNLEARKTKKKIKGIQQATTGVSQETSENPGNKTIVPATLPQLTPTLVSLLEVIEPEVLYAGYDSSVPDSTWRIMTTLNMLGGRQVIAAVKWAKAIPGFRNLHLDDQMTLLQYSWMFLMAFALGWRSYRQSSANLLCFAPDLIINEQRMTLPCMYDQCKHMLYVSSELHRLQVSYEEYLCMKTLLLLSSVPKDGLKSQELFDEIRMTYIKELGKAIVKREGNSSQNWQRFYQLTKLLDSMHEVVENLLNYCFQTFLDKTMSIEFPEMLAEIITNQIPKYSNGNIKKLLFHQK
Sequence of Cytochrome P450 3A4 (Homo sapiens) (P08684 whole entry, looked up): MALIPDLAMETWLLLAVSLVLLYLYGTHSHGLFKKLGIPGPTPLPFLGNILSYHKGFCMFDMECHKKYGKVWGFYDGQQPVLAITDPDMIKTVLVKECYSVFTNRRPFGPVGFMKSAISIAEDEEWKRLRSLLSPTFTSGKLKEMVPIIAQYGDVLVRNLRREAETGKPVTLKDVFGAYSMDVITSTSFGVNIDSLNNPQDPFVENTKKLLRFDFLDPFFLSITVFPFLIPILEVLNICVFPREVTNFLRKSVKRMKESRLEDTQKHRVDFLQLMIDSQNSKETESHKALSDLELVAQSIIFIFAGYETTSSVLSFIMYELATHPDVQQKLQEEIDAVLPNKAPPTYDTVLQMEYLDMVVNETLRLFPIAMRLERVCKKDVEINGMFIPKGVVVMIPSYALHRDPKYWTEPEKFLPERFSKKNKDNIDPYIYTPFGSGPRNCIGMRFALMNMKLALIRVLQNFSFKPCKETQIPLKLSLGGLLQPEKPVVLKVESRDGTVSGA
Sequence of Cytochrome P450 1A2 (Homo sapiens) (P05177 whole entry, looked up): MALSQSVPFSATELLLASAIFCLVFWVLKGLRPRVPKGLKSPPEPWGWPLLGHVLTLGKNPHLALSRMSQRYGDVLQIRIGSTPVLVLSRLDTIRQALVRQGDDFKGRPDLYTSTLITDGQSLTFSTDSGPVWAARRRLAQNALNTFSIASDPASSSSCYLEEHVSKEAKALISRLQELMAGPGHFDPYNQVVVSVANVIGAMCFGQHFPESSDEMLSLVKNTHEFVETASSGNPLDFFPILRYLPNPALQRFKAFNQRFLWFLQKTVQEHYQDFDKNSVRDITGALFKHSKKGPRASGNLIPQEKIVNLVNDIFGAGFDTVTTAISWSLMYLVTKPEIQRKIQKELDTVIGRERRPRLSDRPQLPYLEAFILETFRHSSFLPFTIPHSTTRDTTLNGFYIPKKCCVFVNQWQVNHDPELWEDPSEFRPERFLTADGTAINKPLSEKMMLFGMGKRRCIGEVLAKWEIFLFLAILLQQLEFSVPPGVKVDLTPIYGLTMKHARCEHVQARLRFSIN
Sequence of 3',5'-cyclic-AMP phosphodiesterase 4B (Homo sapiens) (Q07343 whole entry, looked up): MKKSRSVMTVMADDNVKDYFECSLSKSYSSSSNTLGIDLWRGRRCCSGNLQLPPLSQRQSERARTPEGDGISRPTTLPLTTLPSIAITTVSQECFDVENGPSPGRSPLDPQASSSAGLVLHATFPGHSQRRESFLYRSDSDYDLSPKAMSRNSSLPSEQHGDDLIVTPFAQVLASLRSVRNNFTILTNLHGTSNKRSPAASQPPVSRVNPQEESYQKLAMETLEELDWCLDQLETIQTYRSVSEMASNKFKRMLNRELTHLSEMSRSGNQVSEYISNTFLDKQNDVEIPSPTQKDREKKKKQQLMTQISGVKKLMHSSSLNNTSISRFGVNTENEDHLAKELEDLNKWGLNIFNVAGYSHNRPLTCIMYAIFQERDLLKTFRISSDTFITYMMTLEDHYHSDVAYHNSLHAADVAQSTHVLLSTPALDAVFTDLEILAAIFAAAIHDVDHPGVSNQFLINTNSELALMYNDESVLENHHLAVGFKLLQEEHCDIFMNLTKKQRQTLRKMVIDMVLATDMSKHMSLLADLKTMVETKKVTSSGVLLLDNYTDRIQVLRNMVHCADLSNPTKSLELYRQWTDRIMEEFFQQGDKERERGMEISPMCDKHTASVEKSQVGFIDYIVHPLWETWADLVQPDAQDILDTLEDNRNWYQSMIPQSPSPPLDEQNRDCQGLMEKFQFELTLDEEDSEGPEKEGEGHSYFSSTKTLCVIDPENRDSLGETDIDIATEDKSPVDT
Sequence of Cytochrome P450 2D6 (Homo sapiens) (P10635 whole entry, looked up): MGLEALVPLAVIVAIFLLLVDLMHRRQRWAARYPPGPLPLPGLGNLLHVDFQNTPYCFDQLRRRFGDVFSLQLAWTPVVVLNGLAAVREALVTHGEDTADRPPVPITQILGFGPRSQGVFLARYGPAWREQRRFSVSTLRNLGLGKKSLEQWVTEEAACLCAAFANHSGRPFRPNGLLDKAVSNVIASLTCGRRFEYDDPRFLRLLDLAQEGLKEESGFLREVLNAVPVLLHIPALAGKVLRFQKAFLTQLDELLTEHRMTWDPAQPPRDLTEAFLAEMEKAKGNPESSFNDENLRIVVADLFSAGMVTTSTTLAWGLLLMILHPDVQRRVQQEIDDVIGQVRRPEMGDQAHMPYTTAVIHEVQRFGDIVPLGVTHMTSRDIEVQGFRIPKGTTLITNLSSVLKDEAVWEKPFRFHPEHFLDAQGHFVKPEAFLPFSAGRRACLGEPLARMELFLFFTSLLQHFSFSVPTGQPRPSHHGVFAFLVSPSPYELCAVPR

For `CCNc1ncc2nc(-c3ccc(OC)cc3)c(=O)n(Cc3cccs3)c2n1`, the Potency in [1] is 0.631 µM (active); in [3], over 9.22 µM; in [4], over 46 µM; in test [7], 3.16 µM (active). Also, the activity change, negative = inhibition in test [2] was 2.94%. For the same compound, the Potency entry in test [5], in test [6], in [8], in test [9] and in test [10] was “inactive” throughout. Also, in [11], the outcome was inactive.
Take `CN(C)C(=O)c1ccc(-c2cncnc2Nc2ccc(F)cc2)cc1`: the activity change, negative = inhibition in test [12] was -12.8%; in test [2] it was 5.12%. Besides, the activity, negative = inhibition in test [13] is 9.71%. Further, the Potency in test [3] was over 46 µM; in [4], over 46 µM; in [8] it was 25.1 µM (active). Moreover, the Potency result in test [5], in test [9] and in [10] was “inactive” each time. In test [11], the result was inactive.
Take `CCNc1ncc2nc(-c3cc(F)cc(F)c3)c(=O)n(CCOC)c2n1`: the Potency in test [14] was over 11.4 µM; in test [1] it was 3.16 µM (active); in test [3] it was over 9.22 µM; in test [4] it was over 46 µM; in test [15], 0.316 µM (active). Also, the Potency entry in test [5], in [6], in test [8], in test [9] and in test [10] was “inactive” in each case. Besides, in [11], the outcome was inactive.
Consider `Cn1c(=O)c(-c2cc(F)cc(F)c2)nc2cncnc21`, for which the Potency in test [14] is over 11.4 µM; in [1], 0.631 µM (active); in [3] it was over 9.22 µM; in test [4], over 46 µM. In addition, the results for the activity change, negative = inhibition in [12] and in test [2] were -3.06% and 3.39%, respectively. The activity, negative = inhibition in [13] is 5.34%. Further, the Potency result in test [5], in test [16], in test [6], in test [8], in [9] and in [10] was “inactive” throughout. Besides, the result in test [11] was inactive.
